Compounds with a hit are over-represented: about 0.83% of the library has one in this group of screens.
NCOA2 inhibitor – human SRC2 (NCOA2) inhibition | 370,000 compounds, 0.17% hits | Q15596 | HEK293 GAL4-SRC2 luciferase reporter, luminescence | AID 651957 | inhibition, % at 9 µM;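 active = inhibition above the mean inhibition of all tested compounds plus 3 SD, set per campaign, cut at about 52% in these data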;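 note: 0% = DMSO treated cells and 100% = cells given Gossypol at 36 µM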
Target sequence (Q15596 whole entry, looked up, the tested form may be a part): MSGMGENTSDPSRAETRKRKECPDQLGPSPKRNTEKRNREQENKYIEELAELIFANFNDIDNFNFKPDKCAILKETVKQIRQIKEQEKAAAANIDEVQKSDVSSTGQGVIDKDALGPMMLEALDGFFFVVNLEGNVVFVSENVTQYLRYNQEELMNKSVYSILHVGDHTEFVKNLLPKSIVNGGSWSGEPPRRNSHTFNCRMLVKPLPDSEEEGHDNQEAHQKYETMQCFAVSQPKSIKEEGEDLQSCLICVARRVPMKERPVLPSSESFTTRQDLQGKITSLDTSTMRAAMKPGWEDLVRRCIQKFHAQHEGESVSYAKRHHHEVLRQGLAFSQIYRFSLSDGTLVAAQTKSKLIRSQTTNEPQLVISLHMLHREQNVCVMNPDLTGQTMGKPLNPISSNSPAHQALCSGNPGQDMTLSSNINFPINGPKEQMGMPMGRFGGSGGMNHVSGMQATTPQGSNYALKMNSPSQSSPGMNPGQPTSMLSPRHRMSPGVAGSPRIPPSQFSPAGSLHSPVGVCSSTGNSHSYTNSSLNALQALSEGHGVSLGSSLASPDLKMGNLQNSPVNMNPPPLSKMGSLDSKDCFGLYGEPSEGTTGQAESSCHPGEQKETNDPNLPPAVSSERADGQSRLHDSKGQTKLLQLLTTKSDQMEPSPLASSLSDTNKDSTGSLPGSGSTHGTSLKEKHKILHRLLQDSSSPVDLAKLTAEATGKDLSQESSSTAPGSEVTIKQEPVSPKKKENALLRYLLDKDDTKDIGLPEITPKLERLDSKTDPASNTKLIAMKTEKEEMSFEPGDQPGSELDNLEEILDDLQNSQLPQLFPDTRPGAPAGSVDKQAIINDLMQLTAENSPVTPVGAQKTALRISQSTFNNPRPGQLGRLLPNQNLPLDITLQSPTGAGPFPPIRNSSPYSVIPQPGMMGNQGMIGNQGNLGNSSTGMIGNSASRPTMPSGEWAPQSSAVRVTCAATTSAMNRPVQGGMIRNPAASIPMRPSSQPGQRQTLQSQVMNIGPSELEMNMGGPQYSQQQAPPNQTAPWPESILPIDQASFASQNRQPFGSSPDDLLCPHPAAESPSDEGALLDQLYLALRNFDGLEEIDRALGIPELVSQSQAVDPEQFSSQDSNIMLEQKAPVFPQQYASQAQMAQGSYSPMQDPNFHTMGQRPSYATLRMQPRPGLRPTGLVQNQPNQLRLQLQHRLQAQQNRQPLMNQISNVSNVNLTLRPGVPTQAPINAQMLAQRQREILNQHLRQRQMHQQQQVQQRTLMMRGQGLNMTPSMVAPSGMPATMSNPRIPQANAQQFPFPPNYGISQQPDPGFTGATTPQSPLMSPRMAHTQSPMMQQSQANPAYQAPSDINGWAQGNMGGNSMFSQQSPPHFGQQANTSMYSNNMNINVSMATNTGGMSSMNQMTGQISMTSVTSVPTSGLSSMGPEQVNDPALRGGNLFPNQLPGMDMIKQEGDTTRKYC
NR5A2 inv ag – suppresses constitutive activity of human LRH-1; HEK293T StAR-luciferase reporter, LRH-1 transfected, 24 h; inhibition, % at 3.6 µM; 360,000 compounds, 0.13% hits; AID 602396;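 active = inhibition above the mean inhibition of all tested compounds plus 3 SD, cut at about 73% in these data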;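 note: 0% = DMSO wells and 100% = reporter-only cells lacking LRH-1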
SRC3 inh – human NCOA3 inhibition; Q9Y6Q9; HEK293 GAL4-SRC3 luciferase reporter, luminescence; inhibition, % at 3.6 µM; 360,000 compounds, 0.17% hits;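 active = inhibition above a per-campaign cutoff, the mean of all compounds plus 3 SD, cut at about 60% in these data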;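 note: 0% = DMSO-treated cells and 100% = gossypol-treated cells at 36 µM; higher means less SRC3-driven luciferase light from the GAL4 reporter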
COUP-TFII inh – inhibitors of human COUP-TFII (NR2F2); HEK293T NGFI-A luciferase reporter, luminescence; inhibition, % at 8.6 µM; 370,000 compounds, 0.7% hits; AID 686940;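 active = inhibition above a per-plate cutoff, mean inhibition of test wells between control levels plus 3 SD, cut at about 38% in these data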;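 note: cells cotransfected with COUP-TFII expression vector driving the NGFI-A reporter; 0% = median of COUP-TF2 test wells and 100% = reporter-only cells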
SRC1 inh – inhibitors of human steroid receptor coactivator 1 (SRC1) | HEK293 GAL4-SRC1 luciferase reporter, luminescence | Q15788 | 360,000 compounds, 0.12% hits | inhibition, % at 3.6 µM;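 active = inhibition above the campaign mean plus 3 SD, with each screening campaign given its own cutoff, cut at about 60% in these data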;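 note: 0% = DMSO treated cells and 100% = gossypol at 36 µM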
Gal4-VP16 ctr – inhibits VP16 reporter, flagging COUP-TFII antagonist hits; HEK293 Gal4-VP16 luciferase reporter, luminescence; inhibition, % at 8.5 µM; shares compounds with COUP-TFII inh; 2,500 compounds, 25% hits; in the data active = inhibition above about 13%
COUP-TFII conf – COUP-TFII (NR2F2) inhibition, confirmation assay. shares compounds with COUP-TFII inh. 2,500 compounds, 45% hits. inhibition, % at 8.5 µM. HEK293 NGFI-A luciferase reporter, luminescence;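 active = mean inhibition over three repeats above a set limit taken from the earlier primary screen, cut at about 38% in these data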;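 note: 100% = cells given the luciferase reporter alone without the COUP-TF2 vector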
Active calls of the source: *; . = no result given.

SMILES | NCOA2 inhibitor | NR5A2 inv ag | SRC3 inh | COUP-TFII inh | SRC1 inh | Gal4-VP16 ctr | COUP-TFII conf
COC(=O)[C@H](CC(C)C)N(CCCc1cn(CC2CCCCC2)nn1)S(=O)(=O)c1ccccc1Br | 4 | . | . | 30 | . | . | .
Cc1nn(C2CCS(=O)(=O)C2)c(Cl)c1/C=C/C(=O)OCC(=O)c1cc(C)n(-c2ccc(F)cc2)c1C (stereo unspecified) | 15 | 25 | 16 | 63* | 15 | 0 | 37*
c1ccc(OC2CCN(c3ncnc4sccc34)CC2)cc1 | . | . | . | 64* | . | -8 | 49*
COc1cc(C(=O)NCCCN(C)C)ccc1OCC(=O)Nc1cccc(C(F)(F)F)c1 | -31 | -8 | 12 | -1 | 3 | . | .
CCOC(=O)Cc1csc(NC(=O)/C=C/c2ccc(Cl)cc2)n1 | -2 | -14 | -11 | 44* | -1 | -66 | 5
COC(=O)[C@H](CC(C)C)N(CCc1cn(Cc2ccc(C)cc2)nn1)S(=O)(=O)c1ccccc1Br | 12 | . | . | 9 | . | . | .
Cc1csc2ncnc(NC3CCN(Cc4ccccc4)CC3)c12 | 23 | 38 | 20 | 59* | -2 | 7 | 59*
Cc1ccc(S(=O)(=O)N2O[C@@H](c3ccccc3)C[C@H]2CON2C(C)(C)CCCC2(C)C)cc1 | . | . | . | 15 | . | . | .
Cc1cc(Cl)c(S(=O)(=O)NC2CCCC2)cc1OCC(=O)NC1CCCCC1 | 14 | 6 | 17 | 53* | 17 | 3 | 53*
O=C(CN1CCN(Cc2ccc(Cl)cc2)C1=O)NCCCN1CCOCC1 | -5 | 14 | 31 | 3 | 35 | . | .
O=C(Cc1ccc(Cl)cc1Cl)Nc1ccncc1Cl | 21 | 60 | 21 | 40* | 27 | 5 | 42*
Cn1nc(C(F)(F)F)c(C#N)c1N1CCN(c2ccc(F)cc2)CC1 | 41 | 4 | 50 | 45* | 43 | 11 | 31
CCOc1ccc(-n2c(-c3ccc(OC)cc3)c[n+]3c2CCCCC3)cc1 | -5 | 84* | 46 | 83* | 30 | 20* | 72*
NC(=O)c1ccc(NC(=O)c2ccc(CN3CCOCC3)cc2)cc1 | -10 | -18 | -20 | -3 | -11 | . | .
COc1ccc(O)c(/C=N/Nc2nc3ccccc3[nH]2)c1 | -34 | -11 | 13 | -27 | -14 | . | .
CCN1CCN(c2cc(C)c3cc(NC(=S)N4CCCC(C)C4)ccc3n2)CC1 (stereo unspecified) | 29 | 32 | 40 | 46* | 20 | 26* | 35
CCC[C@H]1[C@@H](N)CC[C@@]23CCCN2C(=O)CCC[C@@H]13 | . | . | . | 19 | . | . | .
CC(C)(C)c1ccc(C(=O)Nc2ccc(CC(=O)O)cc2)o1 | 87* | 53 | 58 | 95* | 59 | 84* | 91*
Cc1ccc(S(=O)(=O)n2ccc3c(OCCOCCNCc4ccc(F)cc4)cccc32)cc1 | 6 | 9 | -12 | 43* | 4 | 0 | 8
COc1ccc2[nH]c3c(N4CC(C)OC(C)C4)ncnc3c2c1 (stereo unspecified) | 12 | . | . | -14 | . | . | .
O=C(Nc1ccc(F)cc1)OCc1cn(Cc2ccc(C(F)(F)F)cc2)nn1 | 9 | . | . | -11 | . | . | .
O=C1CCC[C@H]2C[C@H](NCCc3ccncc3)CC[C@]23CCCN13 | . | . | . | 8 | . | . | .
CCOC(=O)[C@@]12CCC3=C1N(CCC3)C(=O)[C@H](CC(=O)NCCCCc1ccccc1)C2 | 14 | . | . | 14 | . | . | .
CC(C)C(Sc1nc(-c2ccccc2)cc(-c2ccccc2)c1C#N)C(=O)O (stereo unspecified) | -14 | 6 | -32 | 38* | -14 | 2 | 6
Nc1cc[n+](CC(=O)c2ccc3c(c2)OCCO3)cc1 | 30 | 40 | 17 | 40* | -10 | -3 | 16
SMILES | NCOA2 inhibitor | NR5A2 inv ag | SRC3 inh | COUP-TFII inh | SRC1 inh | Gal4-VP16 ctr | COUP-TFII conf
O=C(Nc1ccc(Oc2cccnc2)nc1)c1ccc(C(F)(F)F)cc1 | 28 | 29 | 40 | 66* | 23 | 2 | 38*
COc1ccc(-c2cnc3c(NC(C)=O)cc(-c4cccc(NS(C)(=O)=O)c4)cn23)cc1OC | -3 | 18 | 1 | 99* | -13 | -1 | -8
COc1ccccc1-c1nnc2n1N=C(c1ccc3c(c1)OCO3)CS2 | 14 | . | . | -80 | . | . | .
NC(=O)c1ncn([C@@H]2O[C@H](C(=O)N[C@H](Cc3ccccc3)C(=O)O)[C@@H](O)[C@H]2O)n1 | -12 | . | . | -11 | . | . | .
Cc1nc(N)nc(N)c1/C=C/C(C)(C)c1ccc(Cl)cc1 | 22 | 45 | 49 | 47* | 70* | 28* | 23
COc1ccc(-c2csc(NC(=O)C3=NN(c4ccccc4)C(=O)CC3)n2)cc1 | 5 | 7 | 18 | 49* | 17 | -25 | 19
O=C1CCCC/C1=C/Nc1cccc(C(F)(F)F)c1 | -7 | -23 | 0 | -14 | -16 | . | .
COc1cccc(CN(C)C(=O)c2ccc(OCC(=O)Nc3cccc(C(F)(F)F)c3)c(OC)c2)c1 | 24 | 36 | 45 | 77* | 28 | 8 | 76*
O=C(CSc1nnc(Cn2nnc3ccccc32)o1)Nc1cccc(Cl)c1 | 12 | 6 | -5 | -2 | -5 | . | .
Cc1ccc(C#N)c(SCc2nnc(-c3ccc(Cl)cc3)o2)n1 | 54* | 72 | 75* | 77* | 69* | 45* | 89*
Cc1ccc(C(=O)C[n+]2ccc3ccccc3c2)cc1 | -22 | -50 | -17 | -38 | -28 | . | .
CC(=NNC(=S)N1CCCCC1)c1ccccn1 | -29 | 54 | 25 | -8 | 48 | . | .
COc1ccc(Cn2c(-c3ccc(C)cc3)c[n+]3ccccc23)cc1 | 6 | 73* | 50 | 52* | 61* | 8 | 40*
Cc1nc(NCCc2ccc(S(N)(=O)=O)cc2)c2c(C)c(C)sc2n1 | 0 | 38 | 27 | 48* | 7 | 0 | 17
CCN1/C(=C/c2ccc3cc(C)ccc3[n+]2CC)Sc2ccc3sccc3c21 | . | 14 | 39 | . | 31 | . | .
COC(=O)[C@@]12CCCCC3=C1N(CCC3)C(=O)[C@H]2CC(=O)NCC1CCCCC1 | -3 | . | . | 10 | . | . | .
NS(=O)(=O)c1cccc(NS(=O)(=O)c2cccc(C(F)(F)F)c2)c1 | 2 | 10 | 10 | 43* | -3 | 3 | 3
O=C(Nc1cccc(C(F)(F)F)c1)c1cccc2c(-c3cccnc3)coc12 | . | 1 | -6 | . | 4 | . | .
CCOC(=O)N1CCC(Nc2ncnc3c2cnn3-c2ccc(C)cc2C)CC1 | 26 | 24 | 26 | 59* | 31 | 3 | 43*
Cc1ccc(NC(=O)/C=C/c2ccc(S(=O)(=O)N3CCOCC3)cc2)cc1S(=O)(=O)N(C)C | 30 | 22 | 8 | 49* | 9 | 6 | 44*
Cc1nc2ccc(S(=O)(=O)NCC(=O)N(C)Cc3ccccc3F)cc2s1 | -12 | . | . | -51 | . | . | .
O=C(Cn1cnc2c(NCc3ccccc3)ncnc21)N1CCN(c2ccccn2)CC1 | -7 | 22 | 8 | 16 | 1 | . | .

Assay outcomes from PubChem BioAssay.
